Sampled rows, rich in hits. Any-hit rate of the full collection: about 5%.
SENP8 block-1 = inhibitors of human SENP8 protease; recombinant SENP8, Nedd8 substrate fluorescence; hit rate 0.64% among 360,000; AID 602440; inhibition, % at 20 µM; in the data active = inhibition mostly above about 40%, no sharp cut-off; inactive = mostly below about 27%
SENP7 block = inhibitors of human SENP7 protease. Q9BQF6. recombinant SENP7, Z-RLRGG-aminoluciferin luminescence, 40 min. inhibition, % at 5 µM. hit rate 1.5% among 330,000;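 active = inhibition above about 50% at the single test dose, limit read from the data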;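 also: plate controls were DMSO with enzyme for no effect and no enzyme buffer wells for full effect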
EBI2 block = EBI2 (human) antagonism; hit rate 0.81% among 360,000; inhibition, % at 5 µM; P32249; EBI2 beta-arrestin recruitment, luminescence, 7a,25-OHC stimulated; in the data active = inhibition above about 38%;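 also: enzyme fragment complementation signal reports receptor beta-arrestin coupling in cells; 0% = agonist plus DMSO wells and 100% = wells without agonist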
SENP8 block-2 = blocks the human protease SENP8; Q96LD8; purified SENP8, Z-RLRGG-aminoluciferin cleavage, luminescence; inhibition, % at 10 µM; hit rate 1.2% among 330,000; in the data active = inhibition above about 50%
SENP6 inh = SENP6 protease inhibition. Recombinant SENP6 catalytic domain, aminoluciferin luminescence. AID 2599. hit rate 1.8% among 330,000. Q9GZR1. inhibition, % at 10 µM;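 active = inhibition above about 50% at the single tested dose, limit read from the data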;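 also: plate controls were DMSO wells with enzyme for no effect and DMSO wells lacking enzyme for full effect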
Target sequence (Q9GZR1 628-1112 limits assumed): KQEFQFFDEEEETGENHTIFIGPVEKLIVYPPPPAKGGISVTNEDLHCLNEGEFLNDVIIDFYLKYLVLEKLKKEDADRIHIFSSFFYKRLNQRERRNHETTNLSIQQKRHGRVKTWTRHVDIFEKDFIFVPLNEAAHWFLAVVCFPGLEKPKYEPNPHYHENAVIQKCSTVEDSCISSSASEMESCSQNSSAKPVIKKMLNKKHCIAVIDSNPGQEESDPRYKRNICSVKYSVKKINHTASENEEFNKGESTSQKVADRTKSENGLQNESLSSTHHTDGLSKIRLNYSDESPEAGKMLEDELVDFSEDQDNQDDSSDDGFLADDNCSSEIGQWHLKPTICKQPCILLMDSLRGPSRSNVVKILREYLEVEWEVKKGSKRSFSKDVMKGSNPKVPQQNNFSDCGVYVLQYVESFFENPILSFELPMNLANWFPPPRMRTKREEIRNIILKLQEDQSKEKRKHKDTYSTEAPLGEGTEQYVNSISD
AHR act = activators of human aryl hydrocarbon receptor. hit rate 2.5% among 320,000. activation, % at 5 µM. AHR-responsive luciferase reporter cells, luminescence. AID 2796; in the data active = activation above about 47%;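 also: 0% = vehicle wells and 100% = reference agonist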
Numbers without * were called inactive; i = inactive; · = no result shown.

SMILES	SENP8 block-1	SENP7 block	EBI2 block	SENP8 block-2	SENP6 inh	AHR act
CCOc1ccc(NC(=O)c2c(OC)cccc2OC)cc1	1	-10	5	-4	-11	51*
CC(C)Oc1ccc(S(=O)(=O)N2CCOCC2)cc1NC(=O)CC1CC2CCC1C2 (stereo unspecified)	2	·	-6	·	·	·
CC(=O)N1c2ccc3ccccc3c2C2C=CCC2C1c1ccc(Br)cc1 (stereo unspecified)	·	·	·	·	·	85*
Oc1[nH]c2ccc(Br)cc2c1N=NC(=S)N1CCOCC1	28	-7	42*	-8	15	14
CCC(=O)Nc1cccc(-c2cn3ccsc3n2)c1	20	-9	-13	-8	-20	54*
Cc1ccc(NC(=O)c2cc([N+](=O)[O-])ccc2NCc2cccnc2)cc1Cl	19	1	35	-7	-1	51*
Cc1ccc(S(=O)(=O)N2CCN(Cc3csc(C)n3)CC2)cc1	2	1	-6	3	-10	-1
N#Cc1c(NC(=O)/C=C/c2ccco2)sc2c1CCCC2	-121	·	6	·	·	1
Cc1cccc(-c2c3c(=O)n(C)c(=O)n(C)c3c3cccnn23)c1	15	-1	-4	5	19	60*
O=C(Nc1ccc2nsnc2c1)N1CCCCCC1	i	13	-4	4	-15	3
Cc1ccc(/C=C2\SC(=S)N(CC3CCCO3)C2=O)o1 (stereo unspecified)	34	7	14	6	8	-3
CN1CCN(c2ccc(CNC(=O)C3(C)Cc4c(-c5ccccc5)ccnc4O3)cc2)CC1 (stereo unspecified)	6	·	1	·	·	·
COc1cc(OC)cc(C(=O)N2CCC(C(=O)c3ccc(F)cc3)CC2)c1	13	-2	6	0	-13	-3
Oc1ccc(Cl)cc1C1=NNC(c2ccc(Cl)cc2)C1 (stereo unspecified)	-36	2	25	-5	15	77*
Cc1cccnc1C1=NOC(Cc2ccccc2)C(=O)N1Cc1ccccc1F (stereo unspecified)	7	·	8	·	·	·
CC(=O)C1=C(c2cccc([N+](=O)[O-])c2)N(C(C)=O)n2c(C)nnc2S1	19	14	58*	7	31	44
Cc1[nH]c2ccccc2c1/C=N/NC(=O)c1cc(-c2ccccc2)n[nH]1	-152	-11	-12	-10	-18	59*
NS(=O)(=O)c1ccc(-c2ccc(/C=C3\C(=O)Nc4ccccc43)o2)cc1	·	8	·	-5	-13	74*
Cn1c(=O)c2c(SCc3ccccn3)nc(C3CC3)nc2n(C)c1=O	4	9	3	13	-13	47
Oc1ccc(N=Nc2cccc(Cl)c2)cc1C=Nc1ccc(N2CCOCC2)cc1	53*	·	-25	·	·	·
O=C(CN1C(=O)N/C(=C\c2ccccc2OCc2ccc(C(=O)O)cc2)C1=O)Nc1ccccc1F	-228	4	2	-1	5	1
CCC(=O)OCCNc1cc(Sc2nccn2C)c2nonc2c1[N+](=O)[O-]	11	·	53*	·	·	-1
CCOC(=O)C1(C)CCCN(C(=O)c2ccc(F)cc2Cl)C1 (stereo unspecified)	12	·	-4	·	·	·
CCN(CC)c1ccc(/C=N/NC(=S)NCc2ccccc2)cc1	i	4	30	0	-14	9
Cc1c(CCCN)c2ccccc2n1Cc1ccccc1	11	7	-4	-6	8	0
SMILES	SENP8 block-1	SENP7 block	EBI2 block	SENP8 block-2	SENP6 inh	AHR act
CCOc1cc(/C=N/O)ccc1OCc1ccc([N+](=O)[O-])cc1	20	0	-1	3	8	78*
CCCCN1c2cc(C)c(O)cc2C(C(=O)OCC)C1C (stereo unspecified)	·	2	·	1	5	48*
Cc1ccc(NC2C(=O)NC(=O)NC2=O)cc1	72*	·	-4	·	·	·
COc1ccc(/C=C/C(=O)c2ccncc2)c2ccccc12	29	15	0	12	13	53*
Cc1cc(SCC(=O)c2cc3ccccc3o2)nc2ccccc12	-63	0	5	-9	-19	52*
Cn1ncc(Br)c1C(=O)Nc1ccc(Br)cn1	17	7	-6	1	5	175*
COC(=O)N/N=C/c1cc(Cl)cc(Cl)c1OCc1ccccc1	25	2	2	-6	-10	62*
COc1ccc(-c2sc(Nc3ccccc3)n[n+]2-c2ccccc2)cc1Br	20	16	18	-11	-10	64*
COC(=O)c1ccc(OC(=O)c2ccco2)cc1	13	2	-3	-4	-7	2
Clc1ccc(-n2ncc3c(NCC4CCCO4)ncnc32)cc1 (stereo unspecified)	-2	1	-13	-4	8	-10
CCOc1ccc(S(=O)(=O)Nc2cc(SCC(=O)O)c(O)c3ccccc23)cc1	46*	·	-9	·	·	·
Cc1ccc(NC(=S)N/N=C/c2c(C)[nH]c3ccccc23)cc1	-77	3	12	0	-8	75*
O=c1c(O)c(-c2ccc(O)c(O)c2)oc2cc(O)cc(O)c12	33*	3	-9	28	53*	2
CC(=O)N1CCC(=NNc2nc3ccccc3[nH]2)CC1	19	7	-14	3	17	63*
CCOc1cc(N2CCOCC2)c(OCC)cc1NC(=O)c1ccc(-n2ccnc2)c([N+](=O)[O-])c1	19	7	-10	3	-12	3
Cc1[nH]n(-c2ccc(Cl)cc2)c(=O)c1N=Nc1cccnc1	43*	9	11	-7	-21	33
CCN(CC)C(=S)SC1CCCCN(C(=O)c2ccccc2)C1=O (stereo unspecified)	21	5	1	0	9	1
CCc1ccccc1N(C(=O)c1snc(C(N)=O)c1N)C(C(=O)NCC1CCCO1)c1ccc(C)o1 (stereo unspecified)	-331	8	4	1	-20	79*
Cc1cc(=O)[nH]c(Nc2ccc(N(C)C)cc2)n1	8	-8	-4	-1	-6	55*
Cc1ccc(N=Nc2[nH]c3ccccc3c2O)cc1	8	15	6	14	43	77*
CCCN1CCC(NC(=S)Nc2cccc(Cl)c2Cl)CC1	2	4	9	-8	-9	0
COc1ccc(C2CCCN2C(=O)Nc2ccc(C)c(C)c2)cc1OC (stereo unspecified)	4	-4	51*	6	2	1
Cc1c(C(=O)Nc2c(C)n(C)n(-c3ccccc3)c2=O)oc2c(Cl)cccc12	-2	-8	4	-4	-2	4
O=C(Nc1ccccc1)Nc1ccc(Br)c(Cl)c1	15	26	1	11	17	67*
Cc1ccc2nc3n(c(=O)c2c1)-c1ccccc1C(=O)NC3Cc1ccc(O)cc1 (stereo unspecified)	·	6	·	3	6	1

High-throughput results from PubChem BioAssay.
